Measurements published in PubChem BioAssay.
Active and inactive are the calls of the source.

Columns and labels:
[1] = binders of probe aFSTL3 on microarray, primary screen, stem cell growth factor project, biochemical, small-molecule microarray, fluorescence 635/667 (AID 1064); details: higher = more signal;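 note: measures binding of the biotinylated anti-FSTL3 antibody to printed compounds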
[2] = binders from COS7 lysate, DM2A8 probe, primary screen, torsin A project, cell lysate, small-molecule microarray, fluorescence 635/667 (AID 1065); details: higher = more signal, COS7 lysate expressing mutant human TOR1A
[3] = binders of probe aFGF2 on microarray, primary screen, stem cell growth factor project, biochemical, small-molecule microarray, fluorescence 635/667 (AID 1067); details: higher = more signal;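 note: measures binding of biotinylated aFGF2 protein to printed compounds on slides; z-score merges feature fluorescence and signal-to-noise across triplicate slides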
[4] = binders of probe aFGF10 on microarray, primary screen, stem cell growth factor project, biochemical, small-molecule microarray, fluorescence 635/667 (AID 1071); details: higher = more signal;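 note: score merges 667 nm spot intensity and signal to noise from triplicate slides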
[5] = molecular target: Neurogenic locus notch homolog protein 2 (Homo sapiens) (UniProt Q04721); assay: Notch2 binders on small-molecule microarrays, primary screen, biochemical, small-molecule microarray, 635 nm fluorescence, stem cell growth factors (AID 1073); details: Notch2 binding, higher = more signal
[6] = molecular target: Pro-neuregulin-1, membrane-bound isoform (Homo sapiens) (UniProt Q02297); assay: NRG1 binders on small-molecule microarrays, primary screen, psychiatric disease protein project, biochemical, small-molecule microarray, fluorescence 635/667 (AID 1075); details: NRG1 binding, 635 nm fluorescence, higher = more signal;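 note: score combines 667 nm spot fluorescence with signal to noise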
[7] = tested on: Neuregulin-1 EGF-like domain; assay: binders of neuregulin-1 EGF-like domain, primary screen, biochemical, small-molecule microarray, 635 nm fluorescence (AID 1081); details: small-molecule microarray binding, higher = more signal;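 note: binding of the protein to compounds printed on small-molecule microarray slides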
[8] = FRG1 promoter luciferase signal modulators, primary screen, FRG1 inhibition for FSHD, cell-based, C2C12 myotubes, firefly/Renilla luciferase, luminescence (AID 1084); details: higher = more signal, called active from +8 up or from −8 down
[9] = binders of probe aFST on microarray, primary screen, stem cell growth factor project, biochemical, small-molecule microarray, fluorescence 635/667 (AID 1086); details: higher = more signal;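 note: score merges 667 nm fluorescence with signal-to-noise of each printed compound spot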
[10] = binders of probe aHhip on microarray, primary screen, stem cell growth factor project, biochemical, small-molecule microarray, fluorescence 635/667 (AID 1087); details: higher = more signal;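 note: score merges spot fluorescence at 667nm with spot signal to noise ratio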
[11] = tested on: PRMT1 (protein arginine N-methyltransferase 1); assay: PRMT1 binders on small-molecule microarrays, primary screen, biochemical, small-molecule microarray, 635 nm fluorescence (AID 1088); details: small-molecule microarray binding, higher = more signal;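 note: binding of Prmt1 protein to compounds spotted on small-molecule microarray slides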
[12] = yeast growth modulation, basal conditions, primary screen, YJM789 clinical isolate, OD600, 24 h (AID 1089);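 note: growth of clinical yeast isolate S. cerevisiae YJM 789 seeded 1000 cells per well; test concentration not given here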; details: S. cerevisiae YJM789 growth, higher = more signal, called active from +8 up or from −8 down
[13] = fission yeast growth modulation, primary screen, strain 972, OD600, 24 h, no modulator (AID 1090);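 note: basal condition with compound alone and no growth modifier present; test concentration not given here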; details: S. pombe 972 growth, higher = more signal, called active from +8 up or from −8 down
[14] = S. cerevisiae growth modulation with rapamycin, primary screen, strain BY4716, OD600, 96 h (AID 1091); details: higher = more signal, called active from +8 up or from −8 down; note: test concentration not given here
[15] = molecular target: Torsin-1A-interacting protein 2 (Homo sapiens) (UniProt Q8NFQ8); assay: LULL1 binders on small-molecule microarray, primary screen, cell lysate, human LULL1 lysate, 635/667 nm fluorescence (AID 1092); details: hLULL1 lysate binding, 635 nm fluorescence, higher = more signal;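 note: probe is lysate of COS7 cells overexpressing human LULL1; score merges per-feature 667 nm fluorescence with signal-to-noise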
[16] = E. coli growth modulation, two-sided OD650, primary screen, E. coli filamentation project, strain DRC41, 24 h (AID 1093); details: OD650, 24 h, higher = more signal, called active from +8 up or from −8 down;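 note: MC1000 strain lacking acrAB efflux and sulA so SOS filamentation is blocked; test concentration not given here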
[17] = small-molecule microarray binders of probe aLefty2, primary screen, biochemical, biotinylated probe, 635/667 nm fluorescence (AID 1094); details: higher = more signal;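 note: score merges spot fluorescence near 667 nm with spot signal-to-noise ratio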
[18] = tested on: Noggin (protein binding on small-molecule microarray); assay: Noggin binders on small-molecule microarray, primary screen, biochemical, 635/667 nm fluorescence (AID 1095); details: 635 nm fluorescence, higher = more signal;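 note: score merges 667 nm feature fluorescence with signal to noise over triplicate slides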
[19] = molecular target: Neurogenic locus notch homolog protein 3 (Homo sapiens) (UniProt Q9UM47); assay: NOTCH3 binders on small-molecule microarray, primary screen, biochemical, 635/667 nm fluorescence (AID 1096); details: NOTCH3 binding, 635 nm fluorescence, higher = more signal
[20] = small-molecule microarray binders of probe aEGFR, primary screen, biochemical, biotinylated probe, 635/667 nm fluorescence (AID 1097); details: higher = more signal;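 note: probe is a biotinylated anti-EGFR antibody binding compounds printed on slides; score combines fluorescence near 667 nm and signal to noise of each spot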

Chain of Neurogenic locus notch homolog protein 2 (Homo sapiens) (Q04721 whole entry, looked up, canonical isoform): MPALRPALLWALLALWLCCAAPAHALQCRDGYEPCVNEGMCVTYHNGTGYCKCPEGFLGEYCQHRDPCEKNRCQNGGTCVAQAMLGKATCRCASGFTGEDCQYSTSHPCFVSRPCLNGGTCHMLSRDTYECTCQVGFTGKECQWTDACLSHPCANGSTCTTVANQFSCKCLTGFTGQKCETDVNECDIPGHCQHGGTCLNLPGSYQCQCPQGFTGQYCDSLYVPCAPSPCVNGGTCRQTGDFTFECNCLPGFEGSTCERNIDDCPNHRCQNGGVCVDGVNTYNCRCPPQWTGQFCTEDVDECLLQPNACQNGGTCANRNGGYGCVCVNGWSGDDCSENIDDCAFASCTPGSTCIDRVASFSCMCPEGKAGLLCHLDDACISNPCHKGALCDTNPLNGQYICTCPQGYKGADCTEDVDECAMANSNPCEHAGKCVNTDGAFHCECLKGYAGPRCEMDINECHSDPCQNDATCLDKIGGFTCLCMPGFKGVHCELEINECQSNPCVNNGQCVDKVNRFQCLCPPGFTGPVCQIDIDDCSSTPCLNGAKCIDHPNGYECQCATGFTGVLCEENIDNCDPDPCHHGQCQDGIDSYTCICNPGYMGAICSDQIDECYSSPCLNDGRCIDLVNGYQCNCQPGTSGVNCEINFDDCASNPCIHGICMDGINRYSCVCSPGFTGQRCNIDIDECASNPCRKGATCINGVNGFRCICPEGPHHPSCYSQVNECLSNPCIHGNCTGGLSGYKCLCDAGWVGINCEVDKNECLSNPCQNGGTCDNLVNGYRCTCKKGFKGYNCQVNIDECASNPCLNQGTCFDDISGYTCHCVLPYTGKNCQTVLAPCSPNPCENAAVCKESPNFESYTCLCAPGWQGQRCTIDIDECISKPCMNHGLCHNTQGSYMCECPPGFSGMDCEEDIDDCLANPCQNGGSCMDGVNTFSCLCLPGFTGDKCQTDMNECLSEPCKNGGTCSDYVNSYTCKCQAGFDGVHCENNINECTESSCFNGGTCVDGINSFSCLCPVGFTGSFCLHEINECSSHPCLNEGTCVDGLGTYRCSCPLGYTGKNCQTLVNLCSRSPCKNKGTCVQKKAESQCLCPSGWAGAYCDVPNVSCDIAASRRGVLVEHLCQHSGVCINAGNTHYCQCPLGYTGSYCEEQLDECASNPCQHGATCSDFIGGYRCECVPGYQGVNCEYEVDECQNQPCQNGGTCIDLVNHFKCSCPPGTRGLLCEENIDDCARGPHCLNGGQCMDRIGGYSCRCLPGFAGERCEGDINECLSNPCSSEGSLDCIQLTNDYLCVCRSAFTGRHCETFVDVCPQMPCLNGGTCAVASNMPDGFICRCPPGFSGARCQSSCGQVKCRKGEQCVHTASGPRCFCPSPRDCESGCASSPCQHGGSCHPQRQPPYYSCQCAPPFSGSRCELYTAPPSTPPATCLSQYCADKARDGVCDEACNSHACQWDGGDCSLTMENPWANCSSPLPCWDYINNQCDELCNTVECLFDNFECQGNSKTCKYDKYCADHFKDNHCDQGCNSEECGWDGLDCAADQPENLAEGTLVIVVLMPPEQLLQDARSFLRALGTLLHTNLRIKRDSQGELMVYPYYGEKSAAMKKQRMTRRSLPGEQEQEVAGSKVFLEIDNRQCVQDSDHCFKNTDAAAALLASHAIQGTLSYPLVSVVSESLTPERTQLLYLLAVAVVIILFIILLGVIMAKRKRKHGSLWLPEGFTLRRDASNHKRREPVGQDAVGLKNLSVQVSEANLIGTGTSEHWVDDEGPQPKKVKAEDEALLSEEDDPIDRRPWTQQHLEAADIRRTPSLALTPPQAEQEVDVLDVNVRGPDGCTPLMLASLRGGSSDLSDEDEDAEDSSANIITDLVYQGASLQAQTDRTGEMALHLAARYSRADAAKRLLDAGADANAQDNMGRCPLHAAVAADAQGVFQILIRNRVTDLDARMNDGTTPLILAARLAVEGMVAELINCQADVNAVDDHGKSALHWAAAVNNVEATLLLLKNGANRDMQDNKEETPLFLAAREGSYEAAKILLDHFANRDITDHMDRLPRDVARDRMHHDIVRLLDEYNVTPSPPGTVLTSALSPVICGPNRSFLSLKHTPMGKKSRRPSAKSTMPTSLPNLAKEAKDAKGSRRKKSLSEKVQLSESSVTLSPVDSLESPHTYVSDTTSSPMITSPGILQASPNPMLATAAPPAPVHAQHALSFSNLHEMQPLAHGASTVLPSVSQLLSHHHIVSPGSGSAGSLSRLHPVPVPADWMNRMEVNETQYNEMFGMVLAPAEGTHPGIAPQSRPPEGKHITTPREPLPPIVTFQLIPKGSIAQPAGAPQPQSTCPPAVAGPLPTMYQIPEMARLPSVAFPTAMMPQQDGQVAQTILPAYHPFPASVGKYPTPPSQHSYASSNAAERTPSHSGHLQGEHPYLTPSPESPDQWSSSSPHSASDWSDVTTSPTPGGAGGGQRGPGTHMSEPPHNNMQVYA
Chain of Pro-neuregulin-1, membrane-bound isoform (Homo sapiens) (Q02297 whole entry, looked up, the tested form may be a part, canonical isoform): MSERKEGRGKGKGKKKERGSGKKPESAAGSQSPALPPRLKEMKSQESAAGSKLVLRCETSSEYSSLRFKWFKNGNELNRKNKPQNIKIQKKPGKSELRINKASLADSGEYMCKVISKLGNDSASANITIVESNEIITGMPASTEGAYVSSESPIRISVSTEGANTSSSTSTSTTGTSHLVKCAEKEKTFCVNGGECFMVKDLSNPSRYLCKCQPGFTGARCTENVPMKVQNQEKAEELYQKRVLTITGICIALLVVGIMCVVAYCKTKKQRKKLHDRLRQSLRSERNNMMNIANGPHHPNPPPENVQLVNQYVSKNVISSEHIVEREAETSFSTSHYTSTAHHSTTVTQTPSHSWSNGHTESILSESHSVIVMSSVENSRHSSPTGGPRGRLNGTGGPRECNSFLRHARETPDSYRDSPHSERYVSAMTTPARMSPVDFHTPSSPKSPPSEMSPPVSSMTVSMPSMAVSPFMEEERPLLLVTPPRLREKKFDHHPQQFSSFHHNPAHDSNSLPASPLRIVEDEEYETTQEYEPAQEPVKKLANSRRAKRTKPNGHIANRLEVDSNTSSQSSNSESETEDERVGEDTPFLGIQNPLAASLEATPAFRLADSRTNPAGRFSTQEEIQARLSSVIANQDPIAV
Chain of Torsin-1A-interacting protein 2 (Homo sapiens) (Q8NFQ8 whole entry, looked up): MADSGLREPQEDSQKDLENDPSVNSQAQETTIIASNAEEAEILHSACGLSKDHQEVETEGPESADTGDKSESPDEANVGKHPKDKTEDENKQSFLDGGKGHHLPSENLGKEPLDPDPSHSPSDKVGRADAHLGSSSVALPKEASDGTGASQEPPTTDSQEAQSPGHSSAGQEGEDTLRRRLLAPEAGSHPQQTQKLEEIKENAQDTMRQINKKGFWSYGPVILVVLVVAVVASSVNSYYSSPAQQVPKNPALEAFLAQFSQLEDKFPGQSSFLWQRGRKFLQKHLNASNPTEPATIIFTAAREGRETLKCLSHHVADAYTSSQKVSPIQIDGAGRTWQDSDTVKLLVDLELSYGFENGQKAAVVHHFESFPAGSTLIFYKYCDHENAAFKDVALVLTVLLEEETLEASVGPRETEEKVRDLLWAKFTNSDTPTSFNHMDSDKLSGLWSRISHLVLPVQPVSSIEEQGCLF

Row | SMILES | composite z-score [1] | composite z-score [2] | composite z-score [3] | composite z-score [4] | composite z-score [5] | composite z-score [6] | composite z-score [7] | z-score [8] | composite z-score [9] | composite z-score [10] | composite z-score [11] | z-score [12] | z-score [13] | z-score [14] | composite z-score [15] | z-score [16] | composite z-score [17] | composite z-score [18] | composite z-score [19] | composite z-score [20]
1 | CCCCC#C[C@@H]1C=C[C@H](Oc2ccc(C(=O)OC)cc2)[C@@H](COC(=O)OCC)O1 | -0.367 | 0.956 | -0.0874 | 0.495 | 0.65 | 0.338 | 0.733 | -2.03 (inactive) | 0.153 | 0.178 | 0.888 | 0.143 (inactive) | -19.5 (active) | -0.611 (inactive) | 0.508 | 0.197 (inactive) | -0.115 | 0.198 | 0.531 | -0.0051
2 | CC(C)CON=C1[C@H]2CCn3c(=O)n(Cc4cc5c(cc4Cl)OCO5)c(=O)n3[C@H]2[C@H](O)[C@@H]2O[C@H]12 | -0.293 | 0.493 | -0.079 | 0.258 | 0.394 | 0.142 | 0.497 | 0.354 (inactive) | 0.0082 | 0.235 | -0.149 | 0.534 (inactive) | -0.129 (inactive) | 0.296 (inactive) | 0.299 | 0.0007 (inactive) | -0.0936 | 0.607 | 0.573 | -0.0139
3 | COC(=O)CC=C[C@@H](C)[C@@H](C=NO[C@H](C)c1cn([C@H](CO)Cc2ccccc2)nn1)OC | -0.42 | 0.44 | -0.0867 | 0.257 | -0.0484 | -0.0545 | 0.516 | 0.0621 (inactive) | 0.0782 | 0.189 | 1.14 | -0.14 (inactive) | -0.617 (inactive) | -0.0624 (inactive) | 0.169 | 0.0673 (inactive) | -0.12 | 1.37 | 0.614 | 0.0556
4 | O=C1C=C[C@@H](O)[C@@H]2[C@@H]3C(=O)N(C[C@@H]4CCCO4)C(=O)[C@@H]3CC[C@@H]12 | -0.518 | 0.0078 | -0.103 | 0.458 | 0.141 | -0.0326 | 0.691 | -0.241 (inactive) | 0.041 | -0.136 | -0.168 | 0.026 (inactive) | -0.479 (inactive) | 0.818 (inactive) | 0.276 | 0.656 (inactive) | -0.139 | 0.54 | 0.541 | -0.0208
5 | Cc1cc2c(nc1C)CCCN2CC(O)CN1CCCc2nc(C)c(C)cc21 | 0.472 | 1.49 | 0.178 | 0.204 | 0.4 | 0.752 | 0.998 | -0.0397 (inactive) | 0.759 | 1.35 | 0.692 | 0.623 (inactive) | 0.73 (inactive) | -0.238 (inactive) | 1.89 | -0.605 (inactive) | 0.256 | 0.256 | 0.625 | -0.002
6 | Cc1ccc(S(=O)(=O)N[C@@H]2COC(=O)[C@@H](C)COC(=O)CC=C[C@H]2C)cc1 | -0.305 | 0.155 | -0.0777 | 0.259 | 0.672 | -0.126 | 0.167 | 0.204 (inactive) | 0.045 | 0.251 | -0.496 | 1.19 (inactive) | 0.227 (inactive) | 1.02 (inactive) | -0.548 | -0.266 (inactive) | -0.183 | 0.49 | 0.702 | -0.182
7 | CCOC(=O)[C@H](CC(C)C)NC(=O)CCC1CC(OC(=O)NCc2ccc3c(c2)OCO3)CC2(CCCC(COC(=O)NCc3cccc(C(F)(F)F)c3)O2)O1 (stereo not given in full) | -0.109 | -0.249 | -0.0841 | 0.371 | 0.421 | 0.0839 | 0.445 | 0.31 (inactive) | 0.0884 | -0.0994 | 0.312 | 0.518 (inactive) | 0.486 (inactive) | 1.29 (inactive) | 0.851 | -0.772 (inactive) | -0.154 | 0.184 | 0.082 | -0.171
8 | CCC1=NOC(CCC2CC(OC(=O)NCc3cccc4c3OCO4)CC3(CCCC(COC(=O)NCCc4ccccc4OC)O3)O2)C1 (stereo not given) | -0.173 | 0.13 | -0.0466 | 0.504 | 0.608 | 0.796 | 0.793 | 1.02 (inactive) | 0.243 | -0.151 | 1.26 | -0.873 (inactive) | 0.168 (inactive) | 0.327 (inactive) | 2.38 | 1.11 (inactive) | -0.099 | 0.079 | 0.53 | -0.0424
9 | Cn1c(=O)n2n(c1=O)[C@H]1[C@H](O)[C@@H]3O[C@@H]3C(=O)[C@H]1CC2 | -0.439 | 0.197 | -0.128 | 0.355 | 0.584 | -0.208 | 0.712 | 0.101 (inactive) | 0.95 | 0.0053 | -0.261 | 0.954 (inactive) | 0.595 (inactive) | 0.672 (inactive) | 0.485 | 0.442 (inactive) | -0.13 | 0.457 | 0.557 | -0.0508
10 | CCCNC(=O)OC[C@H]1O[C@H](CCON=C(C)CCN2CCc3nc(CC)c(CC)cc3C2)C=C[C@@H]1Oc1ccc(OC)cc1 | -0.343 | 1.59 | -0.129 | -0.0187 | 0.0329 | 0.51 | 0.428 | 0.31 (inactive) | -0.0665 | 0.5 | 0.285 | -0.348 (inactive) | -2.36 (inactive) | 0.156 (inactive) | 0.73 | 0.004 (inactive) | -0.0539 | 0.559 | -0.286 | -0.0381
